The structures appear in SMILES notation. Inconclusive results are not listed. Active and inactive are the calls of the source. The calls were made as follows, unless noted: active = hit-call score of the fitted dose curve at least 0.9, where 1 is the maximum; inconclusive = response in the unintended direction; inactive = score below 0.9.

Test system in the first assay: not listed separately
Put plainly: Tanguay_ZF_120hpf_CIRC_legacy: (Legacy) Oregon State University Tanguay Lab 120 Hour Post-fertilization zebrafish Assay for Circulatory Malformation (AID 2283651).
Conditions: not given
Put shortly:
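Dechorionated wild-type 5D zebrafish embryos, one per well, statically exposed from 6 to 120 hpf at 28C with 0.64% DMSO; circulatory malformation scored present/absent by brightfield microscopy at 120 hpf, dead embryos excluded.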
For `CCOP(=S)(OCC)Oc1nc(Cl)c(Cl)cc1Cl`, the outcome was inactive.
Consider `CCC(C)(C)c1ccc(O)c(C(C)(C)CC)c1`, for which the compound was classed as inactive.
With `O=c1[nH]c(=O)[nH]c(=O)[nH]1`, the compound was called inactive.
Consider `Oc1cccc2cccnc12`, for which the compound was classed as inactive.
In the case of `O=C(O)C(Cl)(Cl)Cl`, the compound was classed as inactive.
Turning to `CC12CC1(C)C(=O)N(c1cc(Cl)cc(Cl)c1)C2=O` (centres undefined), the outcome was inactive.
Consider `O=C(O)C(F)(F)C(F)(F)C(F)(F)C(F)(F)C(F)(F)C(F)(F)C(F)(F)C(F)(F)C(F)(F)C(F)(F)F`, for which the call was inactive.
Regarding `O=C(Nc1ccc2[nH]ccc2c1)c1cc2cc(F)ccc2n1Cc1cccc(F)c1`, the outcome was inactive.
As for `COc1cc(-c2ccc(N)c(OC)c2)ccc1N`, the outcome was inactive.
With `C=C(C)C(=O)[O][Sn]([CH2]CCC)([CH2]CCC)[CH2]CCC`, the call was inactive.
In the case of `C[C@@H]1C[C@@H]([C@H](O)CC2CC(=O)NC(=O)C2)C(=O)[C@@H](C)C1`, the compound was called inactive.
In the case of `CC(C)(c1ccccc1)c1ccc(O)c(C(C)(C)c2ccccc2)c1`, the result was inactive.
On the same count and under the same terms, the value for `CCOP(=S)(OCC)SCSP(=S)(OCC)OCC` was “inactive”.
Take `CC(=O)[O][Hg][c]1ccccc1`: the compound was classed as inactive.
As for `CN(C)N=O`, the compound was classed as inactive.
Turning to `C=CC(=O)OCCCCCC(C)C`, the outcome was inactive.
For `CCC(=O)C(CC(C)N(C)C)(c1ccccc1)c1ccccc1` (centres undefined), the result was inactive.
As for `O=C1C2(Cl)C3(Cl)C4(Cl)C(Cl)(Cl)C5(Cl)C3(Cl)C1(Cl)C5(Cl)C24Cl` (centres undefined), the result was inactive.
As for `C[C@]12CCC(=O)C[C@@H]1CC[C@@H]1[C@@H]2CC[C@]2(C)[C@@H](O)CC[C@@H]12`, the outcome was inactive.
With `CC(C)(C)c1cc(O)ccc1O`, the outcome was inactive.
Regarding `ClC1(Cl)C2(Cl)C3(Cl)C4(Cl)C(Cl)(Cl)C5(Cl)C3(Cl)C1(Cl)C5(Cl)C24Cl` (centres undefined), the call was inactive.
As for `CC(C)(OO)c1ccccc1`, the outcome was inactive.
Regarding `NC(=O)O`, the result was inactive.
Regarding `O=[N+]([O-])c1ccc(O)c([N+](=O)[O-])c1`, the call was inactive.
Consider `CCN1CCC2(CC1)COc1cc3c(cc12)N(C(=O)c1ccc(-c2ccc(-c4nnc(C)o4)cc2C)cc1)CC3`, for which the compound was called inactive.
Turning to `ClCC(Cl)CCl`, the outcome was inactive.
The same measure, in the same setting: with `O=C(O)C(F)(F)C(F)(F)C(F)(F)C(F)(F)C(F)(F)C(F)(F)F` the entry was “inactive”.
With `Cc1ccccc1N`, the compound was called inactive.

Read-out in the next assay: kallikrein-3 (KLK3), KLK3 (gene 354)
Put plainly: LTEA_HepaRG_KLK3: Life Technologies and Expression Analysis (LTEA) Assay for kallikrein-3 (KLK3) using HepaRG (AID 2283652; active = hit-call score of the fitted dose curve at least 0.9, where 1 is the maximum; inactive = score below 0.9). Particulars: mRNA level, 48 h; actives raise or lower the signal. Put shortly:
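Differentiated human HepaRG cells in serum-free induction medium exposed 48 h in duplicate, eight-point half-log series from 100 uM in 0.5% DMSO. KLK3 mRNA by qRT-PCR, normalised to ACTB, GAPDH, POLR2A; bidirectional fit versus DMSO.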
`O=C(O)C(F)(F)C(F)(F)C(F)(F)C(F)(F)C(F)(F)C(F)(F)C(F)(F)C(F)(F)C(F)(F)C(F)(F)F`: the compound was classed as inactive.
Take `ClC1(Cl)C2(Cl)C3(Cl)C4(Cl)C(Cl)(Cl)C5(Cl)C3(Cl)C1(Cl)C5(Cl)C24Cl` (centres undefined): the call was inactive.
As for `NC(=O)O`, the result was inactive.

Read-out in a further assay: solute carrier (SLC22A6), SLC22A6 (gene 9356)
The assay is described as follows: LTEA_HepaRG_SLC22A6: Life Technologies and Expression Analysis (LTEA) Assay for solute carrier (SLC22A6) using HepaRG (AID 2283653; active = hit-call score of the fitted dose curve at least 0.9, where 1 is the maximum; inactive = score below 0.9). Particulars: mRNA level, 48 h; actives raise or lower the signal. Put shortly: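 SLC22A6 transcript was measured by TaqMan qRT-PCR, normalized to three housekeeping genes, after 48 h duplicate exposure of HepaRG cells (100 uM top, half-log steps, 0.5% DMSO); bidirectional fit against vehicle.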
As for `Oc1cccc2cccnc12`, the result was inactive.
The same measure, in the same setting: the value for `O=C(O)C(F)(F)C(F)(F)C(F)(F)C(F)(F)C(F)(F)C(F)(F)C(F)(F)C(F)(F)C(F)(F)C(F)(F)F` was “inactive”; that for `ClC1(Cl)C2(Cl)C3(Cl)C4(Cl)C(Cl)(Cl)C5(Cl)C3(Cl)C1(Cl)C5(Cl)C24Cl` (centres undefined) was “inactive”.
On to `NC(=O)O`, for which the compound was called inactive.

Test system in another assay: not listed separately
The assay is described as follows: Tanguay_ZF_120hpf_SWIM_legacy: (Legacy) Oregon State University Tanguay Lab 120 Hour Post-fertilization zebrafish Assay for Swim Bladder Malformation (AID 2283654).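 Also: swim bladder malformation in each larva scored yes or no under brightfield.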
Conditions: not given
The method, boiled down:
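Embryos lacking chorions were exposed individually and statically to test chemical from 6 to 120 hpf at 28C, with 0.64% DMSO as vehicle. At 120 hpf, swim bladder malformation was recorded as present or absent by brightfield microscopy.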
On to `CCC(C)(C)c1ccc(O)c(C(C)(C)CC)c1`, for which the compound was classed as inactive.
Take `Cn1sc(Cl)cc1=O`: the outcome was inactive.
For the compound `O=C(O)C(Cl)(Cl)Cl`, the outcome was inactive.
Regarding `CC12CC1(C)C(=O)N(c1cc(Cl)cc(Cl)c1)C2=O` (centres undefined), the call was inactive.
With `CCCCCCCCc1ccc(O)cc1`, the compound was classed as inactive.
Consider `O=C(Nc1ccc2[nH]ccc2c1)c1cc2cc(F)ccc2n1Cc1cccc(F)c1`, for which the compound was called inactive.
Turning to `COc1cc(-c2ccc(N)c(OC)c2)ccc1N`, the AC50 (commonly the midpoint of the concentration-response curve, whichever way the signal moves) was 95.5 µM (active).
With `C=C(C)C(=O)[O][Sn]([CH2]CCC)([CH2]CCC)[CH2]CCC`, the result was inactive.
Still for that read-out and setting: with `CC(C)(c1ccccc1)c1ccc(O)c(C(C)(C)c2ccccc2)c1` the entry was “inactive”; with `CCOP(=S)(OCC)SCSP(=S)(OCC)OCC`, “inactive”.
As to `CC(=O)[O][Hg][c]1ccccc1`, the compound was called inactive.
Take `CC(C)(C)CC(C)(C)c1ccc(O)cc1`: the outcome was inactive.
Consider `C=CC(=O)OCCCCCC(C)C`, for which the compound was called inactive.
`CCC(=O)C(CC(C)N(C)C)(c1ccccc1)c1ccccc1` (centres undefined): the compound was classed as inactive.
Still for that read-out and setting: with `ClC1(Cl)C2(Cl)C3(Cl)C4(Cl)C(Cl)(Cl)C5(Cl)C3(Cl)C1(Cl)C5(Cl)C24Cl` (centres undefined) the entry was “inactive”; with `CC(C)(OO)c1ccccc1`, “inactive”; with `NC(=O)O`, “inactive”.
Same read-out and setting: the value for `O=[N+]([O-])c1ccc(O)c([N+](=O)[O-])c1` was “inactive”; that for `CCN1CCC2(CC1)COc1cc3c(cc12)N(C(=O)c1ccc(-c2ccc(-c4nnc(C)o4)cc2C)cc1)CC3` was “inactive”; that for `ClCC(Cl)CCl` was “inactive”.
Consider `O=C(O)C(F)(F)C(F)(F)C(F)(F)C(F)(F)C(F)(F)C(F)(F)F`, for which the compound was called inactive.
Regarding `Cc1ccccc1N`, the result was inactive.

Test system in a further assay: not listed separately
The assay is described as follows: Tanguay_ZF_120hpf_TRUN_legacy: (Legacy) Oregon State University Tanguay Lab 120 Hour Post-fertilization zebrafish Assay for Truncated Body (AID 2283655).
Conditions: not given
Put shortly:
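Binary presence/absence of truncated body is recorded at 120 hpf by brightfield, with non-mortality endpoints skipped after death. Exposure is static from 6 hpf in sealed dark plates at 28C, using dechorionated wild-type zebrafish, 0.64% DMSO.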
In the case of `CCOP(=S)(OCC)Oc1nc(Cl)c(Cl)cc1Cl`, the result was inactive.
With `CCC(C)(C)c1ccc(O)c(C(C)(C)CC)c1`, the call was inactive.
Consider `O=c1[nH]c(=O)[nH]c(=O)[nH]1`, for which the compound was classed as inactive.
With `O=C(O)C(Cl)(Cl)Cl`, the compound was classed as inactive.
As for `CC12CC1(C)C(=O)N(c1cc(Cl)cc(Cl)c1)C2=O` (centres undefined), the call was inactive.
On to `O=C(O)C(F)(F)C(F)(F)C(F)(F)C(F)(F)C(F)(F)C(F)(F)C(F)(F)C(F)(F)C(F)(F)C(F)(F)F`, for which the outcome was inactive.
As to `CCCCCCCCc1ccc(O)cc1`, the outcome was inactive.
On to `O=C(Nc1ccc2[nH]ccc2c1)c1cc2cc(F)ccc2n1Cc1cccc(F)c1`, for which the compound was classed as inactive.
The same measure, in the same setting: the value for `COc1cc(-c2ccc(N)c(OC)c2)ccc1N` was “inactive”; that for `C=C(C)C(=O)[O][Sn]([CH2]CCC)([CH2]CCC)[CH2]CCC` was “inactive”.
Turning to `C[C@@H]1C[C@@H]([C@H](O)CC2CC(=O)NC(=O)C2)C(=O)[C@@H](C)C1`, the call was inactive.
Take `CC(C)(c1ccccc1)c1ccc(O)c(C(C)(C)c2ccccc2)c1`: the compound was called inactive.
Consider `CCOP(=S)(OCC)SCSP(=S)(OCC)OCC`, for which the outcome was inactive.
Still for that read-out and setting: the value for `CC(=O)[O][Hg][c]1ccccc1` was “inactive”.
On to `CN(C)N=O`, for which the call was inactive.
Take `CC(C)(C)CC(C)(C)c1ccc(O)cc1`: the compound was called inactive.
Turning to `C=CC(=O)OCCCCCC(C)C`, the outcome was inactive.
Still for that read-out and setting: with `CCC(=O)C(CC(C)N(C)C)(c1ccccc1)c1ccccc1` (centres undefined) the entry was “inactive”.
With `O=C1C2(Cl)C3(Cl)C4(Cl)C(Cl)(Cl)C5(Cl)C3(Cl)C1(Cl)C5(Cl)C24Cl` (centres undefined), the concentration at half-maximal activity (AC50) was 15.2 µM (active).
On to `C[C@]12CCC(=O)C[C@@H]1CC[C@@H]1[C@@H]2CC[C@]2(C)[C@@H](O)CC[C@@H]12`, for which the compound was classed as inactive.
In the case of `CC(C)(C)c1cc(O)ccc1O`, the result was inactive.
For `ClC1(Cl)C2(Cl)C3(Cl)C4(Cl)C(Cl)(Cl)C5(Cl)C3(Cl)C1(Cl)C5(Cl)C24Cl` (centres undefined), the compound was called inactive.
Turning to `CC(C)(OO)c1ccccc1`, the compound was classed as inactive.
On to `NC(=O)O`, for which the outcome was inactive.
`CCN1CCC2(CC1)COc1cc3c(cc12)N(C(=O)c1ccc(-c2ccc(-c4nnc(C)o4)cc2C)cc1)CC3`: the result was inactive.
Turning to `ClCC(Cl)CCl`, the compound was classed as inactive.
`Cc1ccccc1N`: the compound was called inactive.

(Values after PubChem BioAssay (EPA / NIEHS).)
